# Assay results reported in PubChem BioAssay (NCATS).
# Inconclusive results are not listed. A call without a number means that no potency is given here. Active and inactive are the calls of the source. Calls come from the whole dose curve; as a rule, active = well fitted curve in the direction sought with a large enough effect; inconclusive = small, poorly fitted or top-dose-only effect, or another doubt; inactive = no such curve, though single readings can be large; an effect the other way counts as inactive or inconclusive.
# Assay: qHTS of pediatric cancer cell lines to identify multiple opportunities for drug repurposing: Confirmatory screen for SK-N-MC cells (AID 1347111);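 note: cells exposed to compound for 48 h before the readout; nearly all actives have a fitted effect of over 70% in size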
# Conditions: SK-N-MC cell viability; series mostly up to 45.9 µM
# How it was run: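 Seed 500-1,000 cells/well; rest 5 h at 37 degrees C. Pin-transfer compounds, 11-point titration. Incubate 48 h. Add CellTiter-Glo, 15 min RT, read luminescence.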
# Potency is the fitted concentration of half-maximal effect.
row,SMILES,Potency
1,Cc1oncc1C(=O)Nc1ccc(C(F)(F)F)cc1,7.37 µM (active)
2,CCC(C)n1ncn(-c2ccc(N3CCN(c4ccc(OC[C@H]5CO[C@](Cn6cncn6)(c6ccc(Cl)cc6Cl)O5)cc4)CC3)cc2)c1=O (stereo partly specified),4.65 µM (active)
3,O=C(NOC[C@H](O)CO)c1ccc(F)c(F)c1Nc1ccc(I)cc1F,inactive
4,OC[C@H](Cc1ccccc1)Nc1nc(Oc2ccc3c(c2)CCC3)nc2c1ncn2Cc1ccc(-c2ccccc2)cc1,2.33 µM (active)
5,COc1cc(Nc2ncc3c(n2)-c2ccc(Cl)cc2C(c2c(F)cccc2OC)=NC3)ccc1C(=O)O,0.261 µM (active)
6,COc1ccc(-c2ccc3c(N4CCOC[C@H]4C)nc(N4CCOC[C@H]4C)nc3n2)cc1CO,0.827 µM (active)
7,Cc1c(CN2CCN(C(=O)C(C)C)CC2)sc2c(N3CCOCC3)nc(-c3cnc(N)nc3)nc12,0.465 µM (active)
8,Cc1cn[nH]c1,inactive
9,Cc1c(C)c2c(c(C)c1O)CCC(C)(COc1ccc(CC3SC(=O)NC3=O)cc1)O2 (stereo unspecified),inactive
10,CN(C)c1ccc(C2Nc3ccc4ccccc4c3C3=C2C(=O)CC(C)(C)C3)cc1Br (stereo unspecified),19.1 µM (active)
11,Cn1cnc2c(F)c(Nc3ccc(Br)cc3Cl)c(C(=O)NOCCO)cc21,inactive
12,NCCCC(N)(C(=O)O)C(F)F (stereo unspecified),inactive
13,CCCS(=O)(=O)Nc1ccc(F)c(C(=O)c2c[nH]c3ncc(-c4ccc(Cl)cc4)cc23)c1F,23.3 µM (active)
14,NC(=O)c1ccc(I)c([N+](=O)[O-])c1,55.1 µM (active)
15,CCOc1cc(N2CCC(O)CC2)ccc1Nc1ncc2c(n1)N(C)c1ccccc1C(=O)N2C,1.17 µM (active)
16,COc1cc2nccc(Oc3ccc(NC(=O)NC4CC4)c(Cl)c3)c2cc1C(N)=O,26.1 µM (active)
17,Nc1nc2[nH]cc(CCc3ccc(C(=O)N[C@@H](CCC(=O)O)C(=O)O)cc3)c2c(=O)[nH]1,0.147 µM (active)
18,Oc1cccc(-c2nc(N3CCOCC3)c3oc4ncccc4c3n2)c1,0.759 µM (active)
19,Nc1nc2ccc(OC(F)(F)F)cc2s1,inactive
20,Nc1nc2c(ncn2COCCO)c(=O)[nH]1,inactive
21,CCOc1ccn(-c2ccc(F)cc2)c(=O)c1C(=O)Nc1ccc(Oc2ccnc(N)c2Cl)c(F)c1,9.27 µM (active)
22,C#Cc1cccc(Nc2ncnc3cc(OCCOC)c(OCCOC)cc23)c1,14.7 µM (active)
23,COc1cccc2cc(-c3nc(C4CCC(C(=O)O)CC4)n4ncnc(N)c34)[nH]c12 (stereo unspecified),inactive
24,CNCc1ccc(-c2[nH]c3cc(F)cc4c3c2CCNC4=O)cc1,6.57 µM (active)

# Assay: qHTS of pediatric cancer cell lines to identify multiple opportunities for drug repurposing: Confirmatory screen for BT-12 cells (AID 1347112);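 note: viability read after 48 h of compound exposure; nearly all actives have a fitted effect of over 55% in size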
# Conditions: BT-12 rhabdoid tumor cells, viability; series mostly up to 45.9 µM
# How it was run: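 Cells (500-1,000/well) rested 5 h, then received compounds for 48 h; metabolically active cells were measured by CellTiter-Glo luminescence. Final concentrations spanned up to 46 µM (MIPE, 11-point) or 0.59 nM-46 µM (NPC, 8-point) in primary screens, 11-point in follow-ups.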
row,SMILES,Potency
1,NC(N)=NC(=O)c1nc(Cl)c(N)nc1N,inactive
2,COc1ccc(-c2oc3cc(OC)ccc3c2C(=O)c2ccc(C#N)cc2)cc1,inactive
3,CCC(C)(C)C(=O)O[C@H]1C[C@@H](C)C=C2C=C[C@H](C)[C@H](CC[C@@H]3C[C@@H](O)CC(=O)O3)[C@H]21,inactive
4,Cc1oncc1C(=O)Nc1ccc(C(F)(F)F)cc1,inactive
5,O=C(c1cc(Cc2n[nH]c(=O)c3ccccc23)ccc1F)N1CCN(C(=O)C2CC2)CC1,18.5 µM (active)
6,Cn1cnc([N+](=O)[O-])c1Sc1ncnc2nc[nH]c12,inactive
7,OC[C@H](Cc1ccccc1)Nc1nc(Oc2ccc3c(c2)CCC3)nc2c1ncn2Cc1ccc(-c2ccccc2)cc1,inactive
8,CN1CCN(CCCN2c3ccccc3Sc3ccc(C(F)(F)F)cc32)CC1,23.3 µM (active)
9,COc1cc(Nc2ncc3c(n2)-c2ccc(Cl)cc2C(c2c(F)cccc2OC)=NC3)ccc1C(=O)O,inactive
10,CCN(CC)CCCC(C)Nc1ccnc2cc(Cl)ccc12 (stereo unspecified),inactive
11,CS(=O)(=O)c1ccc(C(=O)Nc2ccc(Cl)c(-c3ccccn3)c2)c(Cl)c1,inactive
12,Cc1cn[nH]c1,inactive
13,Cc1c(C)c2c(c(C)c1O)CCC(C)(COc1ccc(CC3SC(=O)NC3=O)cc1)O2 (stereo unspecified),inactive
14,COc1ccc(-c2ccc3c(N4CCOCC4)nc(N4C[C@@H](C)O[C@@H](C)C4)nc3n2)cc1CO,5.22 µM (active)
15,CN(C)c1ccc(C2Nc3ccc4ccccc4c3C3=C2C(=O)CC(C)(C)C3)cc1Br (stereo unspecified),inactive
16,Cn1cnc2c(F)c(Nc3ccc(Br)cc3Cl)c(C(=O)NOCCO)cc21,inactive
17,NCCCC(N)(C(=O)O)C(F)F (stereo unspecified),inactive
18,CCCS(=O)(=O)Nc1ccc(F)c(C(=O)c2c[nH]c3ncc(-c4ccc(Cl)cc4)cc23)c1F,inactive
19,NC(=O)c1ccc(I)c([N+](=O)[O-])c1,inactive
20,Nc1nc2[nH]cc(CCc3ccc(C(=O)N[C@@H](CCC(=O)O)C(=O)O)cc3)c2c(=O)[nH]1,inactive
21,Nc1nc2ccc(OC(F)(F)F)cc2s1,inactive
22,Nc1nc2c(ncn2COCCO)c(=O)[nH]1,inactive
23,OC(CN1CCC(Cc2ccc(F)cc2)CC1)c1ccc(Cl)cc1 (stereo unspecified),inactive
24,CCOc1ccn(-c2ccc(F)cc2)c(=O)c1C(=O)Nc1ccc(Oc2ccnc(N)c2Cl)c(F)c1,inactive
25,O=NN(CCCl)C(=O)NCCCl,inactive
26,CC(C=CC1=C(C)CCCC1(C)C)=CC=CC(C)=CC(=O)O,inactive
27,CNCc1ccc(-c2[nH]c3cc(F)cc4c3c2CCNC4=O)cc1,inactive
